Only some compounds are listed: those with a hit (about 5.7% of all), similar ones and a draw of the others.
JMJD2E inh = JMJD2E (human) inhibition | Potency, µM (top dose mostly 57.1 µM), inactives show at the top dose activity change, negative = inhibition, actives largely listed as inhibitors | B2RXH2 | hit rate 1.6% among 230,000 | JMJD2E catalytic domain, FDH-coupled NADH fluorescence (FDH is formaldehyde dehydrogenase); active = well fitted inhibition curve with a large enough effect, not every such curve was filed as active; inconclusive = small, poorly fitted or top-dose-only effect, or another doubt; inactive = no such curve, though single readings can be large or run the other way;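 note: potency is the fitted concentration of half-maximal effect; 0% = wells with enzyme and -100% = buffer wells without enzyme; nearly all actives have a fitted effect of over 50% in size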
PI5P4K alpha inh = PI5P4K alpha (human) kinase inhibition | P48426 | hit rate 1.2% among 330,000 | max response, % | PI5P4Kalpha enzyme, ADP-Glo luminescence, 60 min; stronger effect = lower value | AID 652105; active = max response of -50% or lower; inconclusive = between -30% and -50%; inactive = -30% or higher; note: value at the top dose of about 77 µM; % is set by controls: 0 for no effect and ±100 for the full control effect
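Compounds were pin-transferred onto PI5P4Kalpha and substrate in HEPES pH 7.4 buffer with EGTA, CHAPS and 5% DMSO. ATP (5 microM final) started the reaction, which ran 60 minutes at room temperature before ADP-Glo detection.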
BAZ2B inh = inhibitors of human BAZ2B bromodomain. AlphaScreen BAZ2B-H3K14Ac peptide displacement. hit rate 4.4% among 360,000. Potency, µM (doses to about 114 µM), without a hit: top-dose activity change, negative = inhibition, actives largely listed as inhibitors. Q9UIF8; note: potency is the fitted concentration of half-maximal effect; % is set by controls: 0 for no effect and ±100 for the full control effect; nearly all actives have a fitted effect of over 60% in size
Target sequence (Q9UIF8 whole entry, looked up): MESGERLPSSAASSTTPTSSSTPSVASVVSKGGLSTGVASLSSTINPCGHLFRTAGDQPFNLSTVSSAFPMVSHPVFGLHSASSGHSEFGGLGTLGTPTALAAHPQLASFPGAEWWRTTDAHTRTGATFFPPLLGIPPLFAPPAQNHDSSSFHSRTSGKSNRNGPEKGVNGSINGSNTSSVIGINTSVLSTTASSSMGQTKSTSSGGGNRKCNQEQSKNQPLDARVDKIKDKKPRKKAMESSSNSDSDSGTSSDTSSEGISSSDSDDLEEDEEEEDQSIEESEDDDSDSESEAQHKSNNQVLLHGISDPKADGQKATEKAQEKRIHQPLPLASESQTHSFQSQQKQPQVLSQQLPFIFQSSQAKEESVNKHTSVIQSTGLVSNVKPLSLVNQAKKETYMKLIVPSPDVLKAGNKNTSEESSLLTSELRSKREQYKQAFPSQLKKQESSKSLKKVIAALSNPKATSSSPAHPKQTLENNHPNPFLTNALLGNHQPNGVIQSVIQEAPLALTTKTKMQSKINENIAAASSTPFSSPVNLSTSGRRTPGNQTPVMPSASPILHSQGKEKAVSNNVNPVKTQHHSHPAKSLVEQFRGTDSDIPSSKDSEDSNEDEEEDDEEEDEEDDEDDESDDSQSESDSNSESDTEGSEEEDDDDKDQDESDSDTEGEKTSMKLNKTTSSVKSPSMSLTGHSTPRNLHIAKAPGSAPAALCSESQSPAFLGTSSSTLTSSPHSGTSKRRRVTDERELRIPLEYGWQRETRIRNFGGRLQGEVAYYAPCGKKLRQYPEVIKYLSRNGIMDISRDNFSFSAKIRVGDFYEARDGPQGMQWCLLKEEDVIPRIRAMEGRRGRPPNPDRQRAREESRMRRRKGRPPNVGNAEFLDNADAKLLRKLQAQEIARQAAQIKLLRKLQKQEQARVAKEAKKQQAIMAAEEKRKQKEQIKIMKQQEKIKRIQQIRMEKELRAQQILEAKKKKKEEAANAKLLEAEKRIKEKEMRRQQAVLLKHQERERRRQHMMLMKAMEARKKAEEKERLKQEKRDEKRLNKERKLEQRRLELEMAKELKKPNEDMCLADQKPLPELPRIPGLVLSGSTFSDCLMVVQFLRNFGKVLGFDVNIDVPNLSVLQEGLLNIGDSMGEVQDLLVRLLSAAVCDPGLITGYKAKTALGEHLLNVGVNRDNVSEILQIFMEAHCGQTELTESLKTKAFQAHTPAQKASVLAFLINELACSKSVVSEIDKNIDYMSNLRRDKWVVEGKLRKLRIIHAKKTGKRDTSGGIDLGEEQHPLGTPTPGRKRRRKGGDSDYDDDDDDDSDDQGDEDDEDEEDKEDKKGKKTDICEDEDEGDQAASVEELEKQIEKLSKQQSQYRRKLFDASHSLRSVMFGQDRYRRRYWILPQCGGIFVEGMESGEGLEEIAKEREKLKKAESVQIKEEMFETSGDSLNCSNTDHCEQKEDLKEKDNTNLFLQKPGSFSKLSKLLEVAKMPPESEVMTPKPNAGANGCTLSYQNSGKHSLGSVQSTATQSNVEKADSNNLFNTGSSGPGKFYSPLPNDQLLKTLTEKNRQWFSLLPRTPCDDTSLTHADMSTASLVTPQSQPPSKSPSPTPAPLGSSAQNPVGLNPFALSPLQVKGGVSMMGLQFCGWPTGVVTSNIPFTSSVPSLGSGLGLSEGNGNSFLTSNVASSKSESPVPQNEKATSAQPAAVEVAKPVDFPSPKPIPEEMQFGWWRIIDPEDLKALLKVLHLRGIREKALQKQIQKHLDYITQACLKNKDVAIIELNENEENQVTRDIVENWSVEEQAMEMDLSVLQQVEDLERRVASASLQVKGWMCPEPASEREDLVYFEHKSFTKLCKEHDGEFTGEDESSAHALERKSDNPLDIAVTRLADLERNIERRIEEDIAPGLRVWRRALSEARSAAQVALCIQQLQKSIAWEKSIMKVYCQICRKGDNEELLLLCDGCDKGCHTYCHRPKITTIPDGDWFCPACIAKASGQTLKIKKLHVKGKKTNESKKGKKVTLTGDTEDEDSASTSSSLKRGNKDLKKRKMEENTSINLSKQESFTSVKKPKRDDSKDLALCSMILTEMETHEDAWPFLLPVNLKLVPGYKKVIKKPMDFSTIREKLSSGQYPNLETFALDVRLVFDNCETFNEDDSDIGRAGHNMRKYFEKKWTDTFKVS
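AlphaScreen displacement of biotin-H3(5-23)K14Ac peptide (50 nM final) from BAZ2B (50 nM final) in PBS pH 7.4, 0.01% Tween-20; complex preformed 30 min RT, then compounds (top 110 uM) 30 min RT, beads 20 min dark.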
JMJD2A Tudor inh = JMJD2A Tudor domain (human) inhibition; O75164; AlphaScreen JMJD2A-Tudor / H3K4me3 peptide binding; Potency, µM (titrated, usually from 114 µM), for inactives: at the top dose activity change, negative = inhibition, usual class: inhibitors; hit rate 4.4% among 390,000; note: potency is the fitted concentration of half-maximal effect; % is set by controls: 0 for no effect and ±100 for the full control effect; nearly all actives have a fitted effect of over 50% in size
L3MBTL1 inh = blocks human L3MBTL1; Q9Y468; AlphaScreen L3MBTL1–H3K9me1 peptide binding; Potency, µM (doses to about 57.1 µM), for the others: top-dose activity, negative = inhibition, hits mostly inhibitors; hit rate 0.66% among 230,000; note: potency is the fitted concentration of half-maximal effect; % is set by controls: 0 for no effect and ±100 for the full control effect; nearly all actives have a fitted effect of over 60% in size
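Read-out is AlphaScreen signal from streptavidin donor and nickel chelate acceptor beads (10 ug/mL final each) bridging L3MBTL1 (50 nM) and biotinylated K9-monomethylated H3(1-15) peptide (75 nM), after 30 min compound exposure at room temperature.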
HP1b chromo inh = HP1-beta chromodomain-methylated histone interaction inhibition | Potency, µM (top dose mostly 114 µM), inactives show at the highest dose activity change, negative = inhibition, hits mostly inhibitors | AlphaScreen HP1-beta / biotin-H3K9me3 peptide binding | hit rate 0.56% among 390,000 | P83916; note: potency is the fitted concentration of half-maximal effect; nearly all actives have a fitted effect of over 70% in size
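HP1-beta protein (50 nM final) preincubated 30 min at room temperature with biotinylated H3(1-18)K9me3 peptide (50 nM) in PBS pH 7.4, 0.01% Tween-20, then compound added for 30 min. AlphaScreen streptavidin donor/nickel chelate acceptor beads (10 ug/mL final), 30 min dark, luminescence read.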
* hit, by the source's call; u = inconclusive; x = not tested or not shown; ! = repeats disagree; [ ] = remark or other dose. Unless noted, calls come from the whole dose curve; as a rule, active = well fitted inhibition curve with a large enough effect; inconclusive = small, poorly fitted or top-dose-only effect; inactive = no such curve, though single readings can be large or run the other way.

SMILES	JMJD2E inh	PI5P4K alpha inh	BAZ2B inh	JMJD2A Tudor inh	L3MBTL1 inh	HP1b chromo inh
COc1ccc(CN2CCN(c3ccccc3F)CC2)cc1O	-16%	0	u	3.2µM*	x	u
CC(=O)N1CC[N+](C)(C)CC1	11µM*	x	x	x	x	x
Cc1cccn2c(=O)c(/C=C(\C#N)c3nc4ccccc4s3)c(Oc3ccc(F)cc3)nc12	x	x	-2%	-9%	x	47%
CC1=NN(c2ccccc2)C(=O)/C1=C/c1c(O)[nH]c(=O)[nH]c1=O	-5%	-30	u	-21%	-14%	25%
O=C1CS[C@@H](c2ccccc2Cl)c2cc(Cl)ccc2N1	7%	x	x	x	x	x
CCCN(CCC)CCc1ccc(O)c(O)c1	20µM*	x	x	x	x	x
CN1CCc2cc(O)cc3c2[C@H]1Cc1ccc(O)c(O)c1-3	x	-52*	x	7.9µM*	x	u
CCC[C@@H]1CC2=CC(=O)CC[C@]2(C)[C@@H]2CC[C@@]3(C)[C@H](CC[C@]3(O)CCC(=O)O)[C@H]12	5%	x	x	x	x	x
CCN(CC)S(=O)(=O)c1cccc(N=Nc2c(O)n(CC)c(=S)n(CC)c2=O)c1	8%	5	u	20µM*	-18%	u
C[n+]1cccc(C(=O)N/N=C/c2ccc3c(c2)OCO3)c1	x	2	50µM*	-4%	x	3%
Cc1cc(=O)n(-c2ccccc2)n1C	5%	-2	x	-14%	-2%	24%
O=C(OC1Cc2c(O)cc(O)cc2OC1c1cc(O)c(O)c(O)c1)c1cc(O)c(O)c(O)c1 (stereo unspecified)	2.5µM*	x	x	x	x	x
COC1CC(C)C(OC)c2cc(O)cc(c2O)NC(=O)C(C)=CC=CC(C)C(OC(N)=O)C(C)=CC(C)C1OC (stereo unspecified)	x	13	x	89µM*	x	71µM*
COc1ccc(OCC(=O)N2CCN(C3CCC(c4ccccc4)CC3)CC2)cc1 (stereo unspecified)	u	7	50µM*	20µM*	-5%	u
CSc1nn(-c2ccc(C(=O)OCC(=O)NC(=O)NC(C)C)cc2)c(=S)s1	-6%	2	u	u	0%	-10%
Cc1ccc(O)c(CN2CCN(c3ccccc3)CC2)c1	-10%	-2	-7%	-15%	-9%	29%
CSc1ncc(/C=C2/C(=O)NC(=O)N(c3ccc(C)cc3)C2=O)cn1	u	u	-38%	-18%	-1%	-5%
O=[N+]([O-])c1cc(-c2ccc([As](=O)(O)O)cc2)ccc1[As](=O)(O)O	-16%	x	u	x	22µM*	x
C=CCc1cc(C=C2C(=O)NC(=O)NC2=O)cc(OC)c1OCc1ccc(C(=O)O)cc1	u	-62*	-7%	-27%	x	44%
O=[N+]([O-])c1ccc(N2CCCCCC2)c2ncccc12	u	5	14µM*	16µM*	u	u
O=C(O)CCCc1ccc(N(CCCl)CCCl)cc1	-25%	4	56µM*	-31%	1%	22%
NS(=O)(=O)c1ccc(-c2ccc(C=C3C(=O)NC(=O)NC3=O)o2)cc1	x	-64*	-34%	u	11%	12%
O=C(NCCCCc1ccccc1)c1ccccc1Br	x	2	x	-1%	x	53%
Cc1ccc2[nH]c(C)c(CCNCc3cccnc3)c2c1	x	1	u	7%	x	23%
CCC(C)n1c(O)c(/C=N/Nc2ccccc2)c(=O)[nH]c1=S (stereo unspecified)	-3%	1	u	u	-17%	6%
SMILES	JMJD2E inh	PI5P4K alpha inh	BAZ2B inh	JMJD2A Tudor inh	L3MBTL1 inh	HP1b chromo inh
C=CCC1(CC)C(=O)NC(=S)NC1=O	x	-2	x	-12%	x	10%
CN(C)C(=S)SSC(=S)N(C)C	25µM*	10	-33%	-13%	64%	22%
CC1=C(O)C(=O)C=C2C1=CC=C1C2(C)CCC2(C)C3CC(C)(C(=O)O)CCC3(C)CCC12C (stereo unspecified)	x	-72*	x	20µM*	x	u
CC(C)CC(CN)CC(=O)O (stereo unspecified)	4%	x	x	x	x	x
COc1ccc(CNCCc2cccc(F)c2)c2ccccc12	x	x	u	x	3%	x
Cn1c(O)c(C(=O)c2ccccc2Cl)c(=O)n(C)c1=O	-9%	-30	x	89µM*	1%	18%
O=c1[nH]c(=S)[nH]c(O)c1N=Nc1ccc(-c2ccccc2)cc1[N+](=O)[O-]	-2%	x	7.9µM*	x	u	x
O=C(N/N=C/c1c(O)n(CCc2ccccc2)c(=O)[nH]c1=O)c1ccccc1	u	-77*	79µM*	-35%	-1%	39%
CCCCc1ccc(NC(=O)c2ccc3c(c2)CCN3S(=O)(=O)CC)cc1	x	x	u	u	x	-1%
COc1ccc(NC(=O)Cn2c3ccccc3c3nc4n(c(=O)c32)CCS4)cc1	u	4	-2%	2%	7%	31%
COc1cc(CNCCc2c[nH]c3ccccc23)cc(OC)c1	x	-1	50µM*	3.5µM*	x	u
Cc1ccc(C[N+](C)(C)C)o1	-6%	x	x	x	x	x
COc1ccc(C(c2nnnn2C2CCCCC2)N2CCC3(CC2)C(=O)NCN3c2ccccc2)cc1 (stereo unspecified)	x	4	x	x	x	x
O=C1NC(=O)N(Cc2ccco2)C(=O)/C1=C/c1cccn1CCOc1ccccc1Cl	2%	-52*	45µM*	-25%	u	25%
COc1cccc(CN2CC=C(c3ccc(F)cc3)CC2)c1	x	4	-6%	5%	4%	54%
CN1C(=O)/C(=C\c2ccc(Br)s2)C(=O)NC1=S	x	-77*	u	20µM*	-5%	8%
CC(N)[C@H](O)c1ccc(O)c(O)c1 (stereo partly specified)	5.6µM*	x	x	14µM*	x	x
COc1cc(OC)c(OC)cc1CNCCc1ccc(OC)c(OC)c1	-24%	x	u	3.2µM*	-15%	u
COc1cc(CNCCc2c[nH]c3ccccc23)cc(OC)c1OC	x	1	x	x	x	x
Cn1cccc1/C=C1/C(=O)NC(=S)N(Cc2ccc(F)cc2)C1=O	-8%	-94*	25µM*	45µM*	x	35µM*
